For test [1], the target named is Glucocorticoid receptor (Homo sapiens) (UniProt P04150). Kind of test: ATG_GR_TRANS: Attagene TRANS-FACTORIAL HepG2 Assay for human Glucocorticoid Receptor (GR) (AID 2282978; active means hit-call score of the fitted dose curve at least 0.9, where 1 is the maximum;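 further: activators score as hits since higher reporter transcript over DMSO is fitted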). Conditions: HepG2 Attagene TRANS GR reporter, mRNA transcription. In outline: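 HepG2 transient transfection, multiple reporter units, GAL4-UAS under NR-GAL4 chimera control. 24 h treatment. Reporter mRNA by RT-PCR/CE fluorescence, DMSO as negative control.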

Test [2] deals with Oxysterols receptor LXR-alpha (Homo sapiens) (UniProt Q13133). Nature of the test: ATG_LXRa_TRANS: Attagene TRANS-FACTORIAL HepG2 Assay for human Liver X Receptor alpha (LXRa) (AID 2282980; active means hit-call score of the fitted dose curve at least 0.9, where 1 is the maximum). Conditions: HepG2 Attagene TRANS reporter, LXRa transactivation. In outline: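 HepG2 cells transiently transfected with GAL4-UAS reporter units for chimeric NR-Gal4 proteins, exposed to chemicals for 24 h. Reporter mRNA quantified by RT-PCR and capillary electrophoresis; gain of signal fitted relative to DMSO.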

Test [3] concerns the target Oxysterols receptor LXR-beta (Homo sapiens) (UniProt P55055). Nature of the test: ATG_LXRb_TRANS: Attagene TRANS-FACTORIAL HepG2 Assay for human Liver X Receptor beta (LXRb) (AID 2282981; active means hit-call score of the fitted dose curve at least 0.9, where 1 is the maximum). Conditions: HepG2 Attagene TRANS GAL4-LXRb reporter, mRNA. In outline: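 Multiplexed reporter assay, HepG2, 24 h dosing. Fluorescence of labelled RT-PCR products after capillary electrophoresis gives transcript level; positive fitting direction relative to DMSO.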

In test [4] the target is Hepatocyte nuclear factor 4-alpha (Homo sapiens) (UniProt P41235). Nature of the test: ATG_HNF4a_TRANS: Attagene TRANS-FACTORIAL HepG2 Assay for human Hepatocyte Nuclear Factor 4 alpha (HNF4a) (AID 2282982; active means hit-call score of the fitted dose curve at least 0.9, where 1 is the maximum). Conditions: HepG2 HNF4a transactivation reporter, mRNA readout. The method, boiled down: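 Endpoint reflects transcriptional activation of a GAL4-UAS reporter by an HNF4a-GAL4 chimera in transfected HepG2 cells, 24 h post-dosing. Fluorescence from RT-PCR products separated by capillary electrophoresis; DMSO baseline.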

A short description of test [5]: ATG_M_06_TRANS: Attagene TRANS-FACTORIAL HepG2 Assay for M06 Transcription Factor (Internal Marker) (AID 2282983; active means hit-call score of the fitted dose curve at least 0.9, where 1 is the maximum). Conditions: HepG2 Attagene TRANS M06 internal marker reporter. The method, boiled down: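 mRNA levels of a reporter transcript, quantified as FAM fluorescence on capillary electrophoresis, served as readout. HepG2 cells expressing exogenous GAL4-chimera reporter constructs were exposed for 24 h. Gain of signal over DMSO was evaluated.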

The target of test [6] is Transcriptional activator Myb (Homo sapiens) (UniProt P10242). Kind of test: ATG_Myb_CIS: Attagene CIS-FACTORIAL HepG2 Assay for human Myeloblastosis (Myb) Proto-Oncogene Transcription Factor (AID 2282986). Conditions: HepG2 Attagene CIS-FACTORIAL Myb reporter transcription; actives raise or lower the signal. In outline:
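Multiplexed cis-reporter system in HepG2: transient transfection, 24 h treatment, mRNA readout by RT-PCR and capillary electrophoresis. Both increases and decreases are scored versus DMSO negative control.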

Test [7] has as its target Nuclear respiratory factor 1 (Homo sapiens) (UniProt Q16656). Nature of the test: ATG_NRF1_CIS: Attagene CIS-FACTORIAL HepG2 Assay for human Nuclear Respiratory Factor 1 (NRF1) Orphan Gene (AID 2282987). Conditions: HepG2 NRF1 cis-element reporter, Attagene multiplex; actives raise or lower the signal. In outline:
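Endogenous factor activity was captured via cis-element-driven reporter transcripts in HepG2 cells. Following 24 h chemical treatment, transcripts were quantified by RT-PCR and capillary electrophoresis.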

Test [8] can be described thus: ATG_NRF2_ARE_CIS: Attagene CIS-FACTORIAL HepG2 Assay for human Nuclear Factor Erythroid 2 Related Factor 2 (NFR2) response to Antioxidant Response Elements (ARE) (AID 2282992). Conditions: HepG2 Attagene ARE/NRF2 reporter, transcription factor activity; actives raise or lower the signal. In outline: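 Using transiently transfected HepG2 cells exposed for 24 h, reporter mRNA levels were determined by RT-PCR with fluorescent primer extension and capillary electrophoresis, analysed for gain or loss of signal against DMSO.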

The nature of test [9]: ATG_Oct_MLP_CIS: Attagene CIS-FACTORIAL HepG2 Assay for human Octamer-Binding Transcription Factor (Oct) (AID 2282993). Conditions: HepG2 Attagene cis-factorial Oct reporter, mRNA; actives raise or lower the signal. The method, boiled down:
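Read-out: reporter mRNA via RT-PCR plus capillary electrophoresis of 6-FAM-labelled fragments. Transiently transfected HepG2, 24 h exposure, endogenous TF activity on cis elements. Gain or loss of signal fitted relative to DMSO.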

Test [10] concerns the target Cellular tumor antigen p53 (Homo sapiens) (UniProt P04637). Nature of the test: ATG_p53_CIS: Attagene CIS-FACTORIAL HepG2 Assay for human p53 Transcription Factor (AID 2282994). Conditions: HepG2 p53 cis-element reporter, Attagene mRNA; actives raise or lower the signal. The method, boiled down:
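In HepG2 cells, reporter transcription units under cis-regulatory promoters were transiently introduced. Following 24 h treatment, RNA was processed to labelled, digested cDNA fragments read by capillary electrophoresis; fitting was bidirectional versus DMSO.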

The nature of test [11]: BSK_3C_TissueFactor: BioMAP Diversity Plus: 3C Assay for Tissue Factor Biomarker Activity (AID 2282997). Conditions: BioMAP 3C HUVEC, tissue factor biomarker readout; actives raise or lower the signal. In outline:
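Tissue Factor measured by ELISA, 24 h after treatment of primary HUVEC in the BioMAP 3C setting.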

Test [12] is described as follows: BSK_3C_uPAR: BioMAP Diversity Plus: 3C Assay for Urokinase-type plasminogen activator receptor (uPAR) Biomarker Activity (AID 2282998). Conditions: BioMAP 3C HUVEC, uPAR biomarker ELISA; actives raise or lower the signal. In outline:
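HUVEC primary cells; 24 h post-dose; uPAR by ELISA; gain or loss of signal fitted bidirectionally vs DMSO baseline.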
(In general: An ELISA detects its analyte on a solid surface through an enzyme-linked reagent.)

Test [13] in a line: BSK_3C_VCAM1: BioMAP Diversity Plus: 3C Assay for Vascular cell adhesion molecule 1 (VCAM1) Biomarker Activity (AID 2282999). Conditions: BioMAP 3C HUVEC, VCAM1 ELISA, cytokine-stimulated; actives raise or lower the signal. The method, boiled down:
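HUVEC primary cells, 24 h compound exposure; VCAM-1 by ELISA; gain/loss of signal fitted bidirectionally vs DMSO baseline.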

For test [14], the target named is Bile acid receptor (Homo sapiens) (UniProt Q96RI1). Kind of test: ATG_FXR_TRANS: Attagene TRANS-FACTORIAL HepG2 Assay for Farnesoid X Receptor (FXR) (AID 2282979; active means hit-call score of the fitted dose curve at least 0.9, where 1 is the maximum;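 further: hits raise reporter mRNA above DMSO so AC50 marks FXR activation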). Conditions: HepG2 Attagene TRANS FXR-GAL4 reporter transcription. The method, boiled down: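 HepG2 cells were transiently transfected with GAL4-UAS reporters driven by chimeric NR-Gal4 proteins and dosed for 24 h. Reporter mRNA was quantified by RT-PCR, fluorescent labelling, HpaI digestion and capillary electrophoresis, with gain of signal scored versus DMSO.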

The nature of test [15]: ATG_M_32_TRANS: Attagene TRANS-FACTORIAL HepG2 Assay for M32 Transcription Factor (Internal Marker) (AID 2282984; active means hit-call score of the fitted dose curve at least 0.9, where 1 is the maximum;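 further: transcript level of a background control reporter unit measured by RT-PCR and capillary electrophoresis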). Conditions: HepG2 Attagene TRANS M32 internal marker reporter. In outline:
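Internal-marker readout from a multiplexed transcription reporter panel. HepG2 cells were transfected with GAL4-UAS reporter units, treated 24 hours, and reporter transcript levels determined by fluorescence after RT-PCR and capillary separation.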

The nature of test [16]: ATG_NFI_CIS: Attagene CIS-FACTORIAL HepG2 Assay for human Nuclear Factor I (NFI) (AID 2282989). Conditions: HepG2 cis-regulatory reporter, NFI response element transcription; actives raise or lower the signal. In outline: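 Read-out: reporter mRNA via RT-PCR plus capillary electrophoresis with fluorescence detection. Transiently transfected HepG2 (endogenous TF activity on cis promoters), 24 h compound exposure; gain or loss of signal fitted against DMSO.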

The target in test [17] is Myc proto-oncogene protein (Homo sapiens) (UniProt P01106). Nature of the test: ATG_Myc_CIS: Attagene CIS-FACTORIAL HepG2 Assay for human Myelocytomatosis (Myc) Proto-Oncogene Transcription Factor (AID 2282990). Conditions: HepG2, Attagene cis-reporter transcription factor activity; actives raise or lower the signal. The method, boiled down: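 Transiently transfected HepG2 cells bearing cis-promoter reporter units for endogenous transcription factors; 24 h exposure. Reporter mRNA measured by RT-PCR, 6-FAM primer extension, HpaI cut and capillary electrophoresis; bidirectional fit relative to DMSO.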

Test [18] in a line: ATG_NF_kB_CIS: Attagene CIS-FACTORIAL HepG2 Assay for human Nuclear Factor Kappa B (NF-kB) (AID 2282991). Conditions: HepG2 Attagene cis-factorial NF-kB reporter mRNA; actives raise or lower the signal. The method, boiled down: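 After 24 h compound incubation, transfected HepG2 cells yield total RNA; reporter cDNA is PCR-amplified, end-labelled with 6-FAM, HpaI-digested and analysed on a genetic analyser. Endogenous factor activity, DMSO-referenced bidirectional fit.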

Test [19] concerns the target Estrogen-related receptor gamma (Homo sapiens) (UniProt P62508). Kind of test: ATG_ERRg_TRANS: Attagene TRANS-FACTORIAL HepG2 Assay for human Estrogen-Related Receptor gamma (ERRg) (AID 2282977; active means hit-call score of the fitted dose curve at least 0.9, where 1 is the maximum;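 further: hits increase reporter signal over DMSO so potencies reflect activators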). Conditions: HepG2 Attagene TRANS reporter, ERRg transactivation. The method, boiled down: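 Induction of reporter transcripts through a chimeric NR-Gal4 protein is quantified in transfected human HepG2 liver cells after 24 h chemical exposure, using RT-PCR with capillary electrophoresis detection and DMSO as baseline.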

The target in test [20] is Nuclear receptor subfamily 4 group A member 2 (Homo sapiens) (UniProt P43354). Nature of the test: ATG_NURR1_TRANS: Attagene TRANS-FACTORIAL HepG2 Assay for human Nuclear Receptor Related Protein 1 (NURR1) (AID 2282985; active means hit-call score of the fitted dose curve at least 0.9, where 1 is the maximum). Conditions: HepG2 Attagene TRANS reporter, mRNA readout. In outline:
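Endpoint: reporter mRNA increase relative to DMSO. HepG2 cells transfected with reporter units, treated 24 h; RNA processed by RT-PCR, labelling, HpaI digestion and capillary electrophoresis.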

Records with an inconclusive call do not appear. Activity calls are given as the source filed them. How the source made its calls, unless noted: active means hit-call score of the fitted dose curve at least 0.9, where 1 is the maximum; inactive means score below 0.9.

Chain of Oxysterols receptor LXR-alpha (Homo sapiens) (Q13133 whole entry, looked up, the tested form may be a part): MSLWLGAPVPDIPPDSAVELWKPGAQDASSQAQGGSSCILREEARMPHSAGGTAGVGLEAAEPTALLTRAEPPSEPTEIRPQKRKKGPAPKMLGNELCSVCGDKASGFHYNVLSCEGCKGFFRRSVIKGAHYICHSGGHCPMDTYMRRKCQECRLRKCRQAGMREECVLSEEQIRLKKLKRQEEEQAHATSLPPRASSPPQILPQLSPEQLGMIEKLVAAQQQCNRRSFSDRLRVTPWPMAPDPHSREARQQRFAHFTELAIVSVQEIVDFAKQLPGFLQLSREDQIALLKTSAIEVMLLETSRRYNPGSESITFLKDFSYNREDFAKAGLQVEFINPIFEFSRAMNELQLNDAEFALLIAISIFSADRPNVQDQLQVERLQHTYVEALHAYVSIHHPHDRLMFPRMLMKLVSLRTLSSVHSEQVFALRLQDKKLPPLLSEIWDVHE
Chain of Cellular tumor antigen p53 (Homo sapiens) (P04637 whole entry, looked up, the tested form may be a part): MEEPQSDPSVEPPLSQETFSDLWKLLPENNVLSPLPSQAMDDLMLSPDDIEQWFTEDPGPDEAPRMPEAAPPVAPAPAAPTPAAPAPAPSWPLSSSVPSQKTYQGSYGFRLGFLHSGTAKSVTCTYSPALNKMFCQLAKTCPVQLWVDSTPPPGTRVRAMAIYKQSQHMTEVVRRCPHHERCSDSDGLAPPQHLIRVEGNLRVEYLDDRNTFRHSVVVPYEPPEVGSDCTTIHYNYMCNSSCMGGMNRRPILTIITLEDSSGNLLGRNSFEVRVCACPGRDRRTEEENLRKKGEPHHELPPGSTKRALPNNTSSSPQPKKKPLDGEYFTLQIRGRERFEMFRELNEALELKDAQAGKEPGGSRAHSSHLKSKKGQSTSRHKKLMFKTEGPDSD
Chain of Estrogen-related receptor gamma (Homo sapiens) (P62508 whole entry, looked up, the tested form may be a part): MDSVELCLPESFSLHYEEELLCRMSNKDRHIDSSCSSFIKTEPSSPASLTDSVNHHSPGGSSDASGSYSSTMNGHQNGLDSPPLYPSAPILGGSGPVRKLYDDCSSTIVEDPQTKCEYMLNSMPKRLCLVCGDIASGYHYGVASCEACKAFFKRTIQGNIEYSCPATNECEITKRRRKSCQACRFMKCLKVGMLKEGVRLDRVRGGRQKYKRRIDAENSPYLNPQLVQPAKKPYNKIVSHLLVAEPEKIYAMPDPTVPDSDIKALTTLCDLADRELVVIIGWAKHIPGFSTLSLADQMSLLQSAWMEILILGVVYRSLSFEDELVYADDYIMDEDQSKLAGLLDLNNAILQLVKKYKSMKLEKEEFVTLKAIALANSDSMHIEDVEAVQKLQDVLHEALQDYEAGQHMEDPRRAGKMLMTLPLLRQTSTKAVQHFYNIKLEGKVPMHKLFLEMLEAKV
Chain of Transcriptional activator Myb (Homo sapiens) (P10242 whole entry, looked up): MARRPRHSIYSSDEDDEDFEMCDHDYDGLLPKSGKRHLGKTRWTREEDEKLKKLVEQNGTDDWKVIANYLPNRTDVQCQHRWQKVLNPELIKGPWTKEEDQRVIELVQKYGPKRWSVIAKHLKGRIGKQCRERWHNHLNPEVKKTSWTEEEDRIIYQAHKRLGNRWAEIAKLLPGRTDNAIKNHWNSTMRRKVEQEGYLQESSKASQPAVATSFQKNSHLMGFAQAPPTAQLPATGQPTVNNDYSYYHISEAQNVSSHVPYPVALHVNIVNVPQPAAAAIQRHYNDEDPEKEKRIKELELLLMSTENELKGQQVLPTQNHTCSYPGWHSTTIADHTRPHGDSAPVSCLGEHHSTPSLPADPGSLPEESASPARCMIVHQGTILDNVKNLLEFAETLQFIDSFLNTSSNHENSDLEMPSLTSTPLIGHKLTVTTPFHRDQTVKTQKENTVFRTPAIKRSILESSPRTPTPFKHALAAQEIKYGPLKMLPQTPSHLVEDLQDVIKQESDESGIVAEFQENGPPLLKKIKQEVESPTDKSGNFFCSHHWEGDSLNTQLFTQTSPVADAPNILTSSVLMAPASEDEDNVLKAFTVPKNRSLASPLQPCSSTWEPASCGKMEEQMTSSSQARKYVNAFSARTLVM
Chain of Hepatocyte nuclear factor 4-alpha (Homo sapiens) (P41235 whole entry, looked up, the tested form may be a part): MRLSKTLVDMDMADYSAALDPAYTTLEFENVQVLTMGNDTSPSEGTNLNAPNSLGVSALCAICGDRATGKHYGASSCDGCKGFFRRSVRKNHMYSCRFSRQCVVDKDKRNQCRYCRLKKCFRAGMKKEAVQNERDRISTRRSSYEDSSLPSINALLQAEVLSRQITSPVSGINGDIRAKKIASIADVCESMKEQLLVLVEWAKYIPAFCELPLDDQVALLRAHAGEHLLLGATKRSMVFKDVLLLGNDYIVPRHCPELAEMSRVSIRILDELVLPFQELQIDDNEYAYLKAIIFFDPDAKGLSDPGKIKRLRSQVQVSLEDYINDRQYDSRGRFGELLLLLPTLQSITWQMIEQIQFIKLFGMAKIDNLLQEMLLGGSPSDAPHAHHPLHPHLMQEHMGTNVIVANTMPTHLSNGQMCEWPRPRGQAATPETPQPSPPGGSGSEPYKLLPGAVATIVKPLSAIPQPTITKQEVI
Chain of Nuclear respiratory factor 1 (Homo sapiens) (Q16656 whole entry, looked up): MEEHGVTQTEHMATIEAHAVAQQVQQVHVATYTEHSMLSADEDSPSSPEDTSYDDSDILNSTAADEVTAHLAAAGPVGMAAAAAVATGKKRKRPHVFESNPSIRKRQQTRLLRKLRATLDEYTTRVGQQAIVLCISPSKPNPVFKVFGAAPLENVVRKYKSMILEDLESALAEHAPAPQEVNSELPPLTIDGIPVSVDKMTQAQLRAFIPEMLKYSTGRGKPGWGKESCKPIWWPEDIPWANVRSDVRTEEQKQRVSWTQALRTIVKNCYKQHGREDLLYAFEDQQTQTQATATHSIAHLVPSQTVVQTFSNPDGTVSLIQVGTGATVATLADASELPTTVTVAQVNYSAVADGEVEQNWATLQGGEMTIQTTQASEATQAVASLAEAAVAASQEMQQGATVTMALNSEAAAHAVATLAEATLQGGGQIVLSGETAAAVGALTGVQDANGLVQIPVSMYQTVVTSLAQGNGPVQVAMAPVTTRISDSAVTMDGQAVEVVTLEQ
Chain of Oxysterols receptor LXR-beta (Homo sapiens) (P55055 whole entry, looked up, the tested form may be a part): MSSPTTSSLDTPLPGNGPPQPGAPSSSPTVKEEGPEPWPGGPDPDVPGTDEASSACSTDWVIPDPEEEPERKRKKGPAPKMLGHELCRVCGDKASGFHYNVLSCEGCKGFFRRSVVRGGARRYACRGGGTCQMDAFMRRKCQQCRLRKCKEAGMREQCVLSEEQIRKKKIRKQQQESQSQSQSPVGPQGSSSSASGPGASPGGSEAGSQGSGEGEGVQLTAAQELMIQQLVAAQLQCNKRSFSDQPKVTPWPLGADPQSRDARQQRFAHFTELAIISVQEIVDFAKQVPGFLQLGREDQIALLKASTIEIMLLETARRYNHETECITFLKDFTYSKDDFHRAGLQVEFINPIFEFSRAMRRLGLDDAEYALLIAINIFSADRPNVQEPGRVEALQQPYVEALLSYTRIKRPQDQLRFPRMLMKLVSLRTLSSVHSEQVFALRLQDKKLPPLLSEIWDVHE
Chain of Glucocorticoid receptor (Homo sapiens) (P04150 whole entry, looked up, the tested form may be a part): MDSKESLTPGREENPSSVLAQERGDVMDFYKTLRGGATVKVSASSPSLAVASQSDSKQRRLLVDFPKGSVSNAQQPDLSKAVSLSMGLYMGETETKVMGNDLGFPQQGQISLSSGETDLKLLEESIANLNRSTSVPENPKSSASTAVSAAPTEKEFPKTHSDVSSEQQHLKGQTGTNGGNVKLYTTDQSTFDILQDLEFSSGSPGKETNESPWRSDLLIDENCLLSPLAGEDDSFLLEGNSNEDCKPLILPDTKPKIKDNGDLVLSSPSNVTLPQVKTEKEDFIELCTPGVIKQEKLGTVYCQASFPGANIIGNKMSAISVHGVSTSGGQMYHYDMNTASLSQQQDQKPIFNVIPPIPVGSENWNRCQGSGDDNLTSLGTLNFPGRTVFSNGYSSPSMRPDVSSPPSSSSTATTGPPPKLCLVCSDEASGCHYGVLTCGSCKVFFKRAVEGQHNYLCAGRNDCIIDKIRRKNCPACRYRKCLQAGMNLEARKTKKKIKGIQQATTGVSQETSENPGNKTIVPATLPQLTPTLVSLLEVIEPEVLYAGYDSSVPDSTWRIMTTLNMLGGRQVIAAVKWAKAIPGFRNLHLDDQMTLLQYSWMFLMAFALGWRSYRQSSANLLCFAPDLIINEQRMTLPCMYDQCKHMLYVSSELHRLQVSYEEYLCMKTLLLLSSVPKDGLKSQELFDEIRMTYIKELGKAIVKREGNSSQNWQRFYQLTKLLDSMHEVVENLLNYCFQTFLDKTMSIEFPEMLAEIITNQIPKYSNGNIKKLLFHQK
Chain of Myc proto-oncogene protein (Homo sapiens) (P01106 whole entry, looked up): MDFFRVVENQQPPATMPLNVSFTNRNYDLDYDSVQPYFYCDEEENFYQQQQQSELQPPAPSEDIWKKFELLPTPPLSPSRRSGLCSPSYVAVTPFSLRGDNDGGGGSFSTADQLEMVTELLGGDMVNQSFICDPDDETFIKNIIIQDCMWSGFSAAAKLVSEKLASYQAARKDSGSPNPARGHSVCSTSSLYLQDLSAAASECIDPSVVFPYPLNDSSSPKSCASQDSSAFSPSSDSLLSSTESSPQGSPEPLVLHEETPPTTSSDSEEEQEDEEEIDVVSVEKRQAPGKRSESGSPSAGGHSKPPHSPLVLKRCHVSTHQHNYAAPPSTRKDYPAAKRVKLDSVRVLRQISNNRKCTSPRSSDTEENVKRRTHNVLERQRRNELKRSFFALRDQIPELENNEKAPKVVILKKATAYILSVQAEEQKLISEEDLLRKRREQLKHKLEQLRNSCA

Regarding `COP(=O)(NC(C)=O)SC` (stereo not given), the call in [1], in test [2], in test [3], in test [4], in test [5] and in test [6] was inactive. Moreover, the outcome in test [7], in [8], in test [9], in [10], in [11] and in test [12] was inactive. Further, the outcome in [13] was inactive.

In the case of `CCOP(=O)(NC(C)C)Oc1ccc(SC)c(C)c1` (stereo not given), the molecule was called inactive in [1], in [14], in [2], in test [3], in test [5] and in [15]. In addition, the molecule was classed as inactive in [6], in test [7], in test [16], in [17], in test [18] and in test [10]. Further, the result in test [11], in test [12] and in test [13] was inactive. The AC50 (as a rule, the concentration giving half of the maximal activity seen) in [9] is 11.2 µM (active).

As to `CC(C)=CC1C(C(=O)OCN2C(=O)C3=C(CCCC3)C2=O)C1(C)C` (stereo not given), the result in [19], in [1], in test [2], in test [3], in test [15] and in test [20] was inactive. The result in [7] and in [10] was inactive. Also, the AC50 in test [6] is 50 µM (active); in test [9], 35.4 µM (active); in test [11] it was 12.7 µM (active); in [12], 15.5 µM (active); in test [13], 14.4 µM (active).

For the molecule `Cc1nn(-c2cc(NS(C)(=O)=O)c(Cl)cc2Cl)c(=O)n1C(F)F`, the molecule was called inactive in test [19], in test [2], in test [3], in test [4], in test [6] and in test [7]. Moreover, the molecule was called inactive in test [9], in [10], in test [11], in [12] and in test [13].

As to `COP(=O)(OC)C(O)C(Cl)(Cl)Cl` (stereo not given), the call in test [19], in test [1], in test [14], in test [2], in [4] and in test [15] was inactive. For the same molecule, the molecule was classed as inactive in [6], in test [7], in [16], in test [17], in test [18] and in test [11]. For the same molecule, the result in test [12] and in test [13] was inactive. Moreover, the AC50 in [3] was 92.4 µM (active); in [9] it was 50 µM (active); in test [10] it was 9.92 µM (active).
